Results published in ChEMBL document CHEMBL3988442, “University of Dundee, Small-Polar-MMV Screening Library” (2021).
Hit rate of the full screen: of about 48,000 compounds, about 13,000 (27%) showed an effect of 50% or more. The list shows a part of the results.

Test system: Wolbachia pipientis
Assay: Anti-Wolbachia Cell-Based Screen
Type: functional
Set-up: scale not given: in the data most compounds retested in dose-response had high values
Conditions: 5 µM

SMILES	Percent Effect [%]
COc1cc(C)ccc1S(=O)(=O)N1CC[C@](C)(O)[C@H](C)C1	-18.99
CCN(CC)S(=O)(=O)CCNC(=O)N(C)C(C)c1ccccn1 (centres undefined)	-1.522
CC(C)C(=O)NC1COC2(CCN(Cc3cccnc3)CC2)C1.O=C(O)C(F)(F)F.O=C(O)C(F)(F)F (centres undefined)	-8.179
CCCc1nc(C)c(C(=O)NS(=O)(=O)c2ccc(C#N)cc2)s1	11.71
O=C(c1cccs1)N1CCCC(c2cc(C(F)F)n3ncnc3n2)C1 (centres undefined)	74.84
Cc1cccc(CN2C(=O)CCC23CCN(C(=O)N2CCCC2)CC3)n1.O=C(O)C(F)(F)F	96.5
CN1CCC(N(C)C(=O)CSc2ccc(F)c(F)c2)C1=O (centres undefined)	-7.197
COc1ccc(CNC(=O)N(Cc2ccc(F)cc2F)C2CC2)cn1	13.46
CCc1noc(C)c1-c1nc(Cc2cccs2)nn1C1CCN(C)CC1	-27.77
CCNC(=O)CNC(=O)c1ccn(S(=O)(=O)c2ccc(C)cc2)c1	0.9489
CCNc1cc2c(nn1)CCN(C(=O)c1cccc3c1OCCO3)C2	1.992
CN(C)C(=O)N1CCc2c(CNc3ncccn3)cncc2C1	-13.49
CN(CC(=O)N(C)C1CCCCC1)C1CCc2ccccc21 (centres undefined)	-4.106
Cc1noc(C)c1CNc1cccc(C(=O)N2CCCC(O)C2)c1 (centres undefined)	6.213
CC(C)(C)Oc1ccc(NCC(=O)NCc2ccco2)cc1	90.6
O=C(NCCOc1ccc2c(c1)CCC2)N1CCS(=O)(=O)CC1	35.32
CC(=O)Nn1ccc2c(nnc3c(-c4ccccc4)cnn32)c1=O	95.62
Cc1nc(CN(C)C2CCN(Cc3nnc(C4CC4)o3)C2)no1 (centres undefined)	115.8
Cc1ccc(N2CCCC(NCC(=O)NCC3CC3)C2)nn1 (centres undefined)	1.938
NCC(c1ccc(Cl)cc1)N1CCc2sccc2C1 (centres undefined)	85.2
Cc1ccc(CN2CCC3(CC2)CC(c2cccnc2)CO3)s1.O=C(O)C(F)(F)F.O=C(O)C(F)(F)F (centres undefined)	-3.874
Cc1cc(C(=O)N2CCn3nc(C(=O)NC4CC4)cc3C2)nc(C)n1	5.79
CC(C)NC1CCc2c(ccc(=O)n2CC2CC2)C1.O=C(O)C(F)(F)F (centres undefined)	-1.359
Cc1noc(C2CCCCN2C(=O)C2CCN(C(C)C)CC2)n1 (centres undefined)	-32.36
O=C([C@H]1C[C@@H]2CN(c3ncc(F)cn3)C[C@H]1O2)N1CCOCC1	99.35

SMILES	Percent Effect [%]
Cc1n[nH]c(C)c1CNc1nc(-c2ccco2)nc2c1CCNCC2	0.9084
CCN(Cc1cccc2c1OCCO2)C(=O)NC(C)(C)C	-7.864
O=C(NCCCO)c1cnc(-c2ccccc2)nc1O	-7.002
CC1CCCCN1C(=O)Cn1cnc(C#N)n1 (centres undefined)	-6.637
O=C(O)CCc1cccc(C2CCCN2Cc2cccc(Cl)c2)n1 (centres undefined)	91.67
CC(C)n1cc(CN2CCCN(C(=O)c3cc(Cl)c[nH]3)CC2)cn1	1.101
CC(=O)N1CCCC(C(=O)NCCOc2cc(C)cc(C)c2)C1 (centres undefined)	99.72
Cc1cccc(-n2cc(CN3CCN(C)[C@@H]4CS(=O)(=O)C[C@@H]43)cn2)c1	-4.421
Cc1nnc([C@H]2C[C@@H]3CCN(C(=O)C4CCOCC4)C[C@H]3O2)[nH]1	-13.79
CCc1ncc(C(=O)N2CCCC2Cn2cccn2)s1 (centres undefined)	101.3
Cn1ccnc1-c1noc(NCc2ccc3c(c2)OCCO3)n1	-0.6068
Cc1ccccc1C(=O)N1C[C@@H]2C[C@@H](C)O[C@@H]2C1	-6.005
NCC1Cc2cc(-c3cncc(C(=O)N4CCOCC4)n3)cc(Cl)c2O1 (centres undefined)	-2.851
Cc1nc(N2CCCC2)nc(N2CCC(O)(C(=O)O)CC2)c1C	-11.99
NC[C@H]1CC[C@H](C(NC(=O)c2cccc(F)c2)c2ccccn2)CC1 (some centres undefined)	1.736
Cc1noc(C)c1C(C)NC(=O)N1CCN(c2cccs2)CC1 (centres undefined)	5.123
O=C(c1cccc(F)c1)N1CCCN(Cc2cscn2)CC1	112.5
CCCc1cc(=O)[nH]c2nnc(SCC(=O)NC(C)(C)C)n12	7.571
CC(=O)N1CCCN(C(=O)NCc2ccc(-c3ccn[nH]3)cc2)CC1	101.6
COc1ccc(OC)c(C2CCN(c3ccc4cc[nH]c4n3)C2)c1 (centres undefined)	5.101
CN(Cc1nccn1C)C(=O)C1COCC(=O)N1Cc1ccccc1 (centres undefined)	-8.994
CC(C)COC(C)C(=O)NCCNS(C)(=O)=O (centres undefined)	116.1
Oc1cccc(CN2C[C@H]3CC[C@@H]2CN(Cc2ccc(F)cc2)C3)c1	7.382
CS(=O)(=O)NC[C@]12COC[C@H]1CN(C(=O)c1cnccn1)C2	-1.744
CN1CCC(c2cccc(Cc3ccc(C(F)(F)F)cc3)n2)CC1	90.57

SMILES	Percent Effect [%]
COc1cc(N2CCn3cc(CNc4ccccn4)nc3C2)ncn1	0.6158
Cc1oc(C)c(C(=O)NCc2ccccn2)c1C	-10.25
COc1cccc(-c2noc(C3CCN(CC(N)=O)C3)n2)c1 (centres undefined)	113.2
CN1CCN(C[C@@H]2CN(C(=O)CCc3cn[nH]c3)C[C@@H]2CO)CC1	-11.62
COc1ccccc1CN1C(=O)O[C@@H]2CN(c3nc(C)cnc3C)C[C@@H]21	-4.864
Cc1ccsc1CN(CCN(C)C)Cc1ccccn1	2.739
CN(Cc1cnccn1)C(=O)Nc1cc(F)cc(N2CCCC2)c1	16.17
O=C(CCSc1ccccc1)NS(=O)(=O)c1ccc2c(c1)OCCO2	13.89
CN(C)C1(CNC(=O)Cc2ccc(F)cc2)CCOCC1	-8.041
O=C(CCc1ccco1)N1CCc2[nH]nc(COc3ccccc3)c2C1	91.35
COc1ccc2cc(C3CN(C(=O)C4CCOCC4)CCO3)ccc2c1 (centres undefined)	-17.44
Cc1noc(C2CCN(Cc3cc(=O)n(C)c(=O)n3C)CC2)n1	2.603
CN1CCCN(S(C)(=O)=O)c2cc(F)ccc21	-11.53
O=C(O)Cn1nc(-c2ccccc2F)ccc1=O	139.2
CCC(C)NC(=O)CN1CCC2(CC1)OCCO2 (centres undefined)	3.422
OCc1ccc(-c2nccn2CCc2nc3c(s2)CCCC3)o1	-5.43
O=C(CS(=O)(=O)c1ncccc1Cl)NC1CCCc2ccccc21 (centres undefined)	0.01745
CCC(NCCn1cc(C)cn1)C(=O)Nc1cc(C)on1 (centres undefined)	-26.17
OC1(CN2CCCC2)COCCN(c2cc(C(F)(F)F)ccn2)C1 (centres undefined)	99.83
CC(=O)N1CCCN(C(=O)Nc2ccccc2N2CCOC2=O)CC1	-24.88
Cc1cc(C)nc(CN(C)C(=O)C(c2cccnc2)N2CCCC2)c1 (centres undefined)	24.45
O=C(N1CC(c2cccnc2)C1)C1(c2ccc(F)cc2)CCOCC1	1.587
COc1cc(F)ccc1C(C(=O)O)N1CCN(C2CCCCC2)CC1 (centres undefined)	-11.47
CN1CCN(CCC(F)(F)C(F)F)CC12CCNC(=O)CC2 (centres undefined)	7.69
CCN1Cc2cc(F)ccc2N(C(C)=O)CCC1=O	105.8

SMILES	Percent Effect [%]
O=C(C1CCOCC1)N1CC[C@@H](O)[C@@H]1Cc1ccccc1	90.42
Cc1occc1C(=O)N1C[C@@H]2CCCO[C@@H]2[C@H](NC(=O)CC2CC2)C1	111.2
CN(CCn1cccn1)S(=O)(=O)c1cccc(F)c1C#N	-19.52
O=C(O)C(F)(F)F.O=C(O)C(F)(F)F.O=C(c1ccc(F)cc1)N1CCN2C[C@H](Oc3cccnc3)C[C@H]2C1	-2.866
CNS(=O)(=O)CCCN1CCCCCC1c1ccc(C)o1 (centres undefined)	-40.39
COc1ccccc1C(NC(=O)CN(C)C(C)C)c1noc(C)n1 (centres undefined)	-26.87
Cc1cnn(CC(C)NCC(=O)NCCc2cccs2)c1 (centres undefined)	-55.8
COc1ccc(CN2C[C@@H]3COC[C@]3(COc3cccnc3)C2)cc1.O=C(O)C(F)(F)F.O=C(O)C(F)(F)F	13.03
CN1CSC[C@H]1C(=O)N1CCC(CCc2ccccc2)CC1	-22.77
O=C(C1CCCO1)N1CCC(c2nc(-c3ccccc3)n[nH]2)CC1 (centres undefined)	-16.11
CN(Cc1cn2c(n1)CN(C(=O)c1ccc[nH]1)CC2)Cc1ccco1.O=C(O)C(F)(F)F	-0.5876
CO[C@@H]1CCN(Cc2c(C)noc2C)[C@@H]2CN(Cc3cccnc3)C[C@@H]21.O=C(O)C(F)(F)F.O=C(O)C(F)(F)F.O=C(O)C(F)(F)F	82.84
O=C(Cn1cccn1)NCC1(c2ccccc2)CC1	8.498
Cc1ccccc1CCC(=O)N1CCc2ncnc(NCCO)c2CC1	-0.3127
CC(=O)N1CCCN(c2nccc(-c3cn(C)nc3C)n2)CC1	-3.527
O=C(c1cccnc1)N1CCC(Oc2cccc(C(F)(F)F)c2)CC1	6.335
COCC1c2nnn(CC3CC3)c2CCN1C(=O)c1ccnnc1 (centres undefined)	-5.349
CN1C(=O)CC2(CCN(S(=O)(=O)C3CC3)CC2)c2ccccc21	18.32
CNC[C@H]1CC[C@H](c2cc(CN(C)S(=O)(=O)N(C)C)n(C)n2)CC1.Cl	79.31
CC(C)c1nn(CC(=O)N2CCCCC2)c(=O)c2c1cnn2C(C)(C)C	-4.82
Cc1cc(C(=O)N(C)C2CCS(=O)(=O)C2)c2ccc(F)cc2n1 (centres undefined)	-24.13
c1cnnc(N2CCCC(NCc3cccc4c3OCO4)C2)c1 (centres undefined)	3.932
CCCC(C#N)NC(=O)CCCOc1cccc(F)c1 (centres undefined)	-0.6223
O=C(O)[C@@H]1CN(Cc2cc3c(cc2Cl)OCO3)C[C@H]1C1CC1	-1.718
